# Only some compounds are listed: those with a hit (about 21% of all), similar ones and a draw of the others.
# Pf growth 48h = Primary qHTS for delayed death inhibitors of the malarial parasite plastid, 48 hour incubation. P. falciparum luciferase growth in erythrocytes, 48 h. Potency, µM (titrated, usually from 28.7 µM), inactives show top-dose activity change, negative = inhibition, most hits filed as inhibitors. actives 5.9% (n = 310,000); note: potency is the fitted concentration of half-maximal effect; % is set by controls: 0 for no effect and ±100 for the full control effect
#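 First compound was added to culture medium, then infected red cells at 0.1% parasitemia and 2% hematocrit (final). After incubation at 37 C under 5% CO2, luciferase detection reagent was dispensed and light output recorded.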
# CHX counter = Cycloheximide Counterscreen for Small Molecule Inhibitors of Shiga Toxin. AID 2314, 2010. max response, %. cell reporter, cycloheximide protein synthesis inhibition counterscreen. actives 12% (n = 300,000); in the data active = max response mostly above about 13%, no sharp cut-off; inactive = mostly below about 14%; note: read at 38.3 µM for the half of the compounds with a filed dose; 0% is about no effect
# Pf growth 96h = Primary qHTS for delayed death inhibitors of the malarial parasite plastid, 96 hour incubation | Potency, µM (highest dose often 28.7 µM), for inactives: at the highest dose activity change, negative = inhibition, actives largely listed as inhibitors | AID 504834, 2011 | actives 6.9% (n = 320,000) | P. falciparum luciferase reporter growth, 96 h; note: potency is the fitted concentration of half-maximal effect; % is set by controls: 0 for no effect and ±100 for the full control effect
#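 Erythrocytes infected with luciferase-expressing P. falciparum were dispensed at 2% hematocrit and 0.05% parasitemia (final), then incubated with compounds 96 hours at 37 C in 5% CO2. Luminescence after detection reagent addition reported growth.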
# Shiga inhibitor = A qHTS for Small Molecule Inhibitors of Shiga Toxin; Vero cells, Shiga toxin protein synthesis inhibition reporter; inhibition, % at 38.7 µM; actives 9.2% (n = 290,000); in the data active = inhibition mostly above about 28%, no sharp cut-off; inactive = mostly below about 43%; note: 0% is about no effect
# * = called active by the depositor; i = inactive; ? = inconclusive; / = no result shown; [ ] = another dose, or the depositor's remark. Unless noted, calls come from the whole dose curve; as a rule, active = well fitted inhibition curve with a large enough effect; inconclusive = small, poorly fitted or top-dose-only effect, or another doubt; inactive = no such curve, though single readings can be large or run the other way.
SMILES,Pf growth 48h,CHX counter,Pf growth 96h,Shiga inhibitor
CCN1CCN(c2nc(N)c([N+](=O)[O-])c(Nc3ccc(C)c(C)c3)n2)CC1,11%,-5,1%,-12
Cc1ccc(S(=O)(=O)N2CCC(C(=O)NCC3CC3)CC2)cc1,5.9µM*,2,0%,-12
Cc1ccc(S(=O)(=O)N2CCN(Cc3cc(C(C)(C)C)ccc3O)CC2)cc1,12µM*,1,?,-17
Cc1cccc(C(=O)NC(C(=O)Nc2ccccc2N2CCOCC2)C(C)C)c1 (stereo not drawn),?,-2,?,-21
Nc1[nH]c(N=NC(=O)c2ccccc2)c2ccccc12,204%,53*,70%,84*
COC(=O)c1cccc(CSc2nc3ccccc3[nH]2)c1,225%,39*,?,92*
CCOC(=O)c1c(NC(=O)COc2ccccc2F)sc2c1CC(C)(C)NC2(C)C,12µM*,/,?,/
Fc1ccc(F)c(CNc2ncnc3cc(Cl)ccc23)c1,?,-6,?,-12
CC1CCN(C(=O)Cn2cnc3c(cnn3C(C)(C)C)c2=O)CC1,194%,56*,i,93*
COc1ccc(-c2cc(C(F)(F)F)n3nc(C(=O)Nc4c(C)n(C)n(-c5ccccc5)c4=O)cc3n2)cc1,-4%,-2,18%,-10
OCCN1CCN(CCOc2cccc(Cl)c2)CC1,22%,1,1.7µM*,38
COc1cc(-c2nc(-c3ccc(NC(=O)c4ccc(Br)o4)cc3)no2)cc(OC)c1OC,/,36*,?,49
CC(C)n1cnc2cc(NCc3nc4ccccc4n3C)ccc21,128%,73*,11%,82*
O=C(Nc1ccc(S(=O)(=O)Nc2cnc3ccccc3n2)cc1)c1ccccc1Br,11%,-4,31%,-7
Cc1ccc(NC(=O)CSc2nc(NS(=O)(=O)c3ccc(C)cc3)cc(=O)[nH]2)cc1,5.2µM*,-2,/,-7
O=C(O/N=C1\CCS(=O)(=O)c2sccc21)c1ccccc1,?,1,?,-10
COc1ccc(-c2cc(C(=O)N/N=C(\C)c3cccnc3)c3ccccc3n2)cc1,11%,12*,6%,53
O=C(O)c1cccc(NC(=O)c2cccc(S(=O)(=O)N3CCCCC3)c2)c1,240%,-3,?,5
CC1CCCCC1NC(=O)C1CCC(CNS(=O)(=O)c2cccc3cccnc23)CC1 (stereo not drawn),-14%,1,21%,-8
Cc1cccc2c(=O)cc(C)n(CC(N)=O)c12,34%,-3,-15%,12
Cc1cccc(C)c1NC(=O)CN(C)CC(=O)c1c(N)n(Cc2ccccc2)c(=O)n(C)c1=O,12µM*,/,-12%,/
Fc1cccc(/C=N/Nc2nc3ccccc3[nH]2)c1,0%,40*,?,84*
CCCCC(CC)CNC(=O)/C=C/c1ccc(F)cc1 (stereo not drawn),?,5,2%,23
CCn1c(-c2cc(-c3cc(C)ccc3C)nc3ccccc23)n[nH]c1=S,?,-1,2.6µM*,4
Cc1nc(C)c(C(=O)NNC(=O)c2ccc(Br)cc2)s1,21%,6,-11%,-5
SMILES,Pf growth 48h,CHX counter,Pf growth 96h,Shiga inhibitor
COc1ccc([C@@H]2CC(=O)c3c(O)cc(O[C@H]4O[C@@H](CO[C@H]5O[C@@H](C)[C@@H](O)[C@@H](O)[C@@H]5O)[C@@H](O)[C@@H](O)[C@@H]4O)cc3O2)cc1O,-4%[12.8 µM],/,-1%[12.8 µM],/
Cc1cc(C(=O)N/N=C/c2cccs2)no1,29%,40*,20%,58*
CC(C)[C@]1(c2ccccc2)ON(c2ccccc2C(F)(F)F)C1=O,1.9µM*,/,4.7µM*,/
Cc1nc2cc(NC(=O)N3CCCCC3)ccc2n1C,96%,19*,?,44*
O=C(CSc1nccn1-c1ncc(C(F)(F)F)cc1Cl)c1ccc(Br)cc1,50%,31*,87%,102
CC(C)c1nc2sc3c(NCc4ccccc4)ncnc3c2c2c1COC(C)(C)C2,/,1,9.3µM*,-1
COc1ccccc1CCN1CCCC(CN(C)CC(C)(C)CO)C1 (stereo not drawn),2%,-3,12µM*,/
Cc1cc(C)n(-c2nc(NCC3CCCO3)c3c4c(sc3n2)COC(C)(C)C4)n1 (stereo not drawn),/,28*,2.3µM*,46
CNCc1ccccc1OCC(=O)Nc1ccccc1,/,35*,85%,74*
COc1ccc(C(=O)Nc2cccc(/C(C)=N/NC(=O)c3ccc([N+](=O)[O-])cc3)c2)cc1OC,-2%,13,104%,-13
COc1ccc(-c2noc(CN(C(=O)c3c(-c4ccccc4Cl)noc3C)C(C)C)n2)cc1,10µM*,-1,/,15
Cc1ccc(C2NC(=O)c3c(sc4c3CCN(C)C4)N2)s1 (stereo not drawn),-26%,33*,?,67*
Cc1ccc(S(=O)(=O)N2CCN(C(=O)NCc3ccc(C(=O)O)cc3)CC2)cc1,18%,-2,4%,-7
CC(O)C(N)C(=O)O (stereo not drawn),-9%,/,0%,/
COc1ccc(C2C=C(C)Nc3nc4ccccc4n32)cc1 (stereo not drawn),17%,43*,50%,111*
O=C(N/N=C/c1cccc(OC(=O)c2ccc3c(c2)OCO3)c1)c1cncc(Br)c1,36%,49*,-28%,56*
O=C1/C(=C/Nc2cccc([N+](=O)[O-])c2)CCc2ccccc21,203%,81*,?,29
Cc1ccc(NC(=O)c2ccc3c(c2)OCCO3)cc1C,182%,15,11%,21
CC(C)c1ccc(NC(=S)N2CCN(S(=O)(=O)c3ccccc3)CC2)cc1,?,10,?,-18
COc1cc(OC)cc(C(=O)Nc2ccn(C)n2)c1,20%,/,10%,/
Cc1cc(NC(NC(=O)c2ccco2)(C(F)(F)F)C(F)(F)F)no1,-1%,13,?,-1
Cc1csc(NC(=O)c2ccccc2O)n1,108%,56*,89%,89*
CCOc1ccc(-c2nc(N)ncc2-c2ccc(Cl)cc2)c(O)c1,10µM*,3,?,1
CCOC(=O)N1CCN(c2ccc(F)cc2[N+](=O)[O-])CC1,-2%,-3,35%,-12
COC(=O)c1ccc2nc(NC(=O)C(C)(C)C)sc2c1,64%,-7,124%,-7
CCOCC(=O)Nc1c(C(=O)Nc2ccc3c(c2)OCCO3)oc2ccccc12,147%,37*,138%,126*
COc1ccc(CCNC(=O)CN(C)S(=O)(=O)c2cccs2)cc1OC,-2%,-1,?,-8
Cc1cc(Cl)ccc1OCC(=O)NNC(=O)CCOc1ccccc1,-2%,/,26%,/
CCOC(=O)C1CCN(C(=O)CN2C(=O)COc3ccc(C(C)(C)C)cc32)CC1,-18%,-4,10µM*,16

# High-throughput results from PubChem.
